Test results published in PubChem BioAssay (NCATS).
Inconclusive results are not listed. Calls of active or inactive are those of the source. Unless noted, calls follow the shape of the dose curve; as a rule, active = well fitted curve in the direction sought with a large enough effect; inconclusive = small, poorly fitted or top-dose-only effect, or another doubt; inactive = no such curve, though single readings can be large; an effect the other way counts as inactive or inconclusive.

Key:
[1] = Primary qHTS for inhibitors of nuclear receptor binding SET domain protein 2 (NSD2) in an isogenic RCH-ACV NSD2 p.E1099K mutant (9B) (AID 1645876); also: nearly all actives have a fitted effect of over 70% in size; also: potency is read from the fitted curve at half-maximal effect
[2] = Primary qHTS for inhibitors of nuclear receptor binding SET domain protein 2 (NSD2) in an RCH-ACV wild type WT cells (2C) (AID 1645877); also: nearly all actives have a fitted effect of over 70% in size; also: potency is read from the fitted curve at half-maximal effect
[3] = target: Phospholipid hydroperoxide glutathione peroxidase GPX4 (Homo sapiens) (UniProt P36969); experiment: Primary qHTS Assay for Inhibitors of Recombinant Selenoprotein Glutathione Peroxidase 4 (GPX4) (AID 1845192); also: nearly all actives have a fitted effect of over 65% in size; also: potency is read from the fitted curve at half-maximal effect
Procedure, shortened: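 Steps: GPX4 plus compound, 30 min RT; add GR/GSH/NADPH master mix; start with cumene hydroperoxide; read 340/450 nm fluorescence at 0 and 15 min. Finals were 200 nM GPX4, 1 mM GSH, 0.5 mM CHP, 0.5 mM NADPH, 100 nM GR.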

[4] = qHTS drug screen for cell cycle checkpoint inhibitors in PARPi-resistant BRCA-mutant ovarian cancer cell lines. (AID 1963452; calls by dose curve; also: potency is read from the fitted curve at half-maximal effect); conditions: PEO1/OlaR viability, CellTiter-Glo luminescence, 96 h; for Z-AUC: stronger effect = lower value
Procedure, shortened: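 PEO1, PEO4 and PEO1/OlaR ovarian cancer cells, 600 per well, exposed 96 h at 37C to a dilution series. Viability read by CellTiter-Glo luminescence, normalized to DMSO and empty wells; activity summarized as Z-AUC.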

[5] = target: Glutathione peroxidase 1 (Homo sapiens) (UniProt P07203); experiment: Primary qHTS Assay for Inhibitors of Recombinant Selenoprotein Glutathione Peroxidase 1 (GPX1) (AID 1845191); also: nearly all actives have a fitted effect of over 65% in size
Procedure, shortened: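 GR-coupled readout: NADPH consumption tracked by fluorescence, ex 340/em 450 nm, at t=0 and after 15 min at RT. Final mix 10 nM GPX1, 1 mM GSH, 0.5 mM CHP, 0.5 mM NADPH, 100 nM GR, 0.01% BSA, following 30 min enzyme–compound preincubation.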

[6] = measured here: PEO1 parental Z-AUC

Sequence of Glutathione peroxidase 1 (Homo sapiens) (P07203 whole entry, looked up): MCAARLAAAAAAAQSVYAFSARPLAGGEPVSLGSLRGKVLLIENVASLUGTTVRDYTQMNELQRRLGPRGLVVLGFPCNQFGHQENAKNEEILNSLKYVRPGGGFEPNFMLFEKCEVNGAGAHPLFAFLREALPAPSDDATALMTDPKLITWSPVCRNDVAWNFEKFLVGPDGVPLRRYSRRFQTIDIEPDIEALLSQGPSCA
Sequence of Phospholipid hydroperoxide glutathione peroxidase GPX4 (Homo sapiens) (P36969 whole entry, looked up): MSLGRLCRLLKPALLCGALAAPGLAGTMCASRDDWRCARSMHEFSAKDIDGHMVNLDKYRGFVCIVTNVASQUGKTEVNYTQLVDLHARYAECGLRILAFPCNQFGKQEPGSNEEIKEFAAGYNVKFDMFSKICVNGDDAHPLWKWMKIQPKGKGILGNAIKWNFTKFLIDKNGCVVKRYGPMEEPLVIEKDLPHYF

SMILES: COc1cc(OC)cc(N2CCN(C(=O)Nc3nc4cc(F)ccc4nc3OC)CC2)c1
- Potency [1]: 20.9 µM (active)
- Potency [2]: 26.3 µM (active)
- Potency [3]: inactive
- Z-AUC [4]: -0.785 (inactive)
- Z-AUC [4, 6]: -0.317
- Z-AUC ([4]; measured here: PEO4 Z-AUC): 0.136

SMILES: CCNCCc1ccc(CN(CC)c2cc(OC)ccc2[C@@H]2CCc3cc(O)ccc3C2)cc1
- Potency [1]: 6.61 µM (active)
- Potency [2]: 7.42 µM (active)
- Potency [3]: inactive
- Z-AUC [4]: -0.771 (inactive)
- Z-AUC [4, 6]: -0.865
- Z-AUC ([4]; measured here: PEO4 Z-AUC): -1.44

SMILES: [O-][n+]1cccc(-c2nc3c(Cl)cccc3cc2[C@@H](Nc2ncnc3cccnc23)C(F)(F)F)c1
- Potency [1]: 0.263 µM (active)
- Potency [2]: 0.468 µM (active)
- Potency [5]: inactive
- Potency [3]: inactive
- Z-AUC [4]: -0.846 (inactive)
- Z-AUC [4, 6]: 0.42
- Z-AUC ([4]; measured here: PEO4 Z-AUC): 0.695

SMILES: N#Cc1cccnc1N1CCN(C(=O)c2cccc(Cc3n[nH]c(=O)c4ccccc34)c2)CC1
- Potency [1]: 0.0332 µM (active)
- Potency [2]: 0.0209 µM (active)
- Potency [5]: inactive
- Potency [3]: inactive
- Z-AUC [4]: -1.35 (inactive)
- Z-AUC [4, 6]: -2.79
- Z-AUC ([4]; measured here: PEO4 Z-AUC): -1.63

SMILES: C=C1C(=O)OC2/C=C(/C)CC/C=C(/C)CCC12 (stereo not drawn)
- Potency [1]: 11.8 µM (active)
- Potency [2]: 8.33 µM (active)
- Potency [3]: inactive
- Z-AUC [4]: 1.69 (inactive)
- Z-AUC [4, 6]: 1.29
- Z-AUC ([4]; measured here: PEO4 Z-AUC): 1.11

SMILES: C[C@]1(C(=O)N(CCCC(=O)O)Cc2cccc(Cl)c2)CCN1C(=O)c1csc2ccccc12
- Potency [1]: inactive
- Potency [2]: inactive
- Potency [3]: inactive

SMILES: Cc1ccc(C(=O)OCc2ccc([C@@H](CN)C(=O)Nc3ccc4cnccc4c3)cc2)c(C)c1
- Potency [1]: 4.07 µM (active)
- Potency [2]: 3.62 µM (active)
- Potency [3]: inactive
- Z-AUC [4]: -1.52 (inactive)
- Z-AUC [4, 6]: -0.919
- Z-AUC ([4]; measured here: PEO4 Z-AUC): -0.26

SMILES: C=CC(=O)Nc1ccc(F)c(-c2ncnc3[nH]cc(C(=O)OCC)c23)c1
- Potency [1]: 16.6 µM (active)
- Potency [2]: 14.8 µM (active)
- Potency [3]: inactive
- Z-AUC [4]: 0.543 (inactive)
- Z-AUC [4, 6]: 0.95
- Z-AUC ([4]; measured here: PEO4 Z-AUC): 0.747

SMILES: Cc1ccc(Sc2ccccc2N2CCNCC2)c(C)c1
- Potency [1]: 10.5 µM (active)
- Potency [2]: 7.42 µM (active)
- Potency [5]: inactive
- Potency [3]: inactive
- Z-AUC [4]: 0.87 (inactive)
- Z-AUC [4, 6]: 0.0255
- Z-AUC ([4]; measured here: PEO4 Z-AUC): -0.0248

SMILES: COc1cc(N2CCN(C)CC2)ccc1Nc1ncc2c(n1)N(C)c1ccccc1C(=O)N2
- Potency [1]: 16.6 µM (active)
- Potency [2]: 16.6 µM (active)
- Potency [3]: inactive
- Z-AUC [4]: -0.466 (inactive)
- Z-AUC [4, 6]: -0.178
- Z-AUC ([4]; measured here: PEO4 Z-AUC): 0.52

SMILES: C/C(=C\c1csc(C)n1)[C@@H]1C[C@@H]2O[C@]2(C)CCC[C@H](C)[C@H](O)[C@@H](C)C(=O)C(C)(C)[C@@H](O)CC(=O)N1
- Potency [1]: 0.934 µM (active)
- Potency [2]: 0.742 µM (active)
- Potency [5]: inactive
- Potency [3]: inactive
- Z-AUC [4]: -0.955 (inactive)
- Z-AUC [4, 6]: -1.61
- Z-AUC ([4]; measured here: PEO4 Z-AUC): -1.78

SMILES: C[C@@H]1COCCN1c1cc(-c2ccnn2C)c2ccnc(-c3ccn[nH]3)c2n1
- Potency [1]: 0.209 µM (active)
- Potency [2]: 0.186 µM (active)
- Potency [3]: 20.2 µM (active)
- Z-AUC [4]: -0.499 (inactive)
- Z-AUC [4, 6]: -1.38
- Z-AUC ([4]; measured here: PEO4 Z-AUC): -1.35

SMILES: COc1ccc(S(=O)(=O)N(C(C)=O)c2ccccc2/C=C/c2cc[n+]([O-])cc2)cc1
- Potency [1]: 1.05 µM (active)
- Potency [2]: 1.05 µM (active)
- Potency [5]: inactive
- Potency [4]: 1.1 µM (active)
- Z-AUC [4, 6]: -1.34
- Z-AUC ([4]; measured here: PEO4 Z-AUC): -1.39

SMILES: COc1ccc(S(=O)(=O)Nc2cc(-c3csc(C#N)c3)ccc2C)cc1
- Potency [1]: 0.105 µM (active)
- Potency [2]: 0.118 µM (active)
- Potency [5]: inactive
- Potency [3]: inactive
- Z-AUC [4]: -0.571 (inactive)
- Z-AUC [4, 6]: -1.63
- Z-AUC ([4]; measured here: PEO4 Z-AUC): -1.47

SMILES: COc1ccc(S(=O)(=O)N2CCc3cccc(-c4ccncc4)c32)cc1
- Potency [1]: 0.833 µM (active)
- Potency [2]: 0.934 µM (active)
- Potency [3]: inactive
- Z-AUC [4]: -1.73 (inactive)
- Z-AUC [4, 6]: -1.49
- Z-AUC ([4]; measured here: PEO4 Z-AUC): -1.55

SMILES: CCCCCCCOc1ccc(CCC(N)(CO)CO)cc1C(F)(F)F
- Potency [1]: 11.8 µM (active)
- Potency [2]: 10.5 µM (active)
- Potency [3]: inactive
- Z-AUC [4]: -0.8 (inactive)
- Z-AUC [4, 6]: -1.22
- Z-AUC ([4]; measured here: PEO4 Z-AUC): -1.35

SMILES: CCNC(=O)Nc1ccc(-c2nc3c(c(N4CCOC[C@@H]4C)n2)CCN(C2COC2)C3)cc1
- Potency [1]: 0.833 µM (active)
- Potency [2]: 0.742 µM (active)
- Potency [5]: inactive
- Potency [3]: inactive
- Z-AUC [4]: 0.987 (inactive)
- Z-AUC [4, 6]: 1.46
- Z-AUC ([4]; measured here: PEO4 Z-AUC): 1.27

SMILES: NC(=O)C1=C(O)[C@@]2(O)C(=O)C3=C(O)c4c(O)cccc4C[C@H]3C[C@H]2CC1=O
- Potency [1]: 4.17 µM (active)
- Potency [2]: 3.32 µM (active)
- Potency [5]: inactive
- Z-AUC [4]: -0.543 (inactive)
- Z-AUC [4, 6]: -1.08
- Z-AUC ([4]; measured here: PEO4 Z-AUC): -1.12

SMILES: Cc1cc(Nc2ncnc3ccc(NC4=NC(C)(C)CO4)cc23)ccc1Oc1ccn2ncnc2c1
- Potency [1]: 18.6 µM (active)
- Potency [2]: 16.6 µM (active)
- Potency [3]: inactive
- Z-AUC [4]: -0.395 (inactive)
- Z-AUC [4, 6]: -0.0434
- Z-AUC ([4]; measured here: PEO4 Z-AUC): -0.29

SMILES: CCOC(=O)C1=CCCCC1S(=O)(=O)Nc1ccc(F)cc1Cl (stereo not drawn)
- Potency [1]: 20.9 µM (active)
- Potency [2]: 18.6 µM (active)
- Potency [5]: inactive
- Z-AUC [4]: 1.33 (inactive)
- Z-AUC [4, 6]: 1.11
- Z-AUC ([4]; measured here: PEO4 Z-AUC): 1.15
